The results in this text go back to the supplement of paper PMC7866885, “A novel bicyclic 2,4-diaminopyrimidine inhibitor of Streptococcus suis dihydrofolate reductase” (PeerJ, 2021).

SMILES strings stand for the structures. ± gives the standard deviation.

The subject of this assay is Streptococcus suis HE06. Description: percent growth relative to DMSO control; higher = less growth inhibition. Conditions: 10 µM; incubation time 18 h. The protocol: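 CLSI broth microdilution: 5x10^4 CFU of Streptococcus suis (strain P1/7 or HE06) incubated with 10 µM Pathogen Box compound in cation-adjusted Mueller Hinton broth, 37 °C, 5% CO2, 18 h. Growth read as OD600 and expressed as percent of the DMSO-treated control (100%); mean ± SD of three independent experiments.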
For the molecule `O=C(Nc1ccc(C(F)(F)F)c(C(F)(F)F)c1)c1cc(Cl)ccc1O`, the percent growth is 0%.
Then `COc1ccc(-c2cnc3ccc(N4CCCC4)nn23)cc1OC`, with 48.8 ± 40%; and `Cc1ccc(Oc2ccc(NC(=O)CNc3ccccc3N3CCCC3=O)cc2)cc1`, with 86.9 ± 11%; and `CCCCOC(=O)Nc1cc2nc(C3CCCCC3)[nH]c2cc1N1CCCC1`, with 29.6 ± 40%.
Then `Cc1ccc(NC(=O)c2cc(S(=O)(=O)NC(C)(C)C)ccc2C)nc1`, with 207 ± 200%.
Then `CCOc1ccccc1NC(C)C(=O)Nc1cc(C(F)(F)F)ccc1N1CCOCC1` (stereo not drawn), with 115 ± 20%; and `CC1=NN(c2nc3ccccc3s2)C(=O)C1Cc1cccc2ccccc12` (stereo not drawn), with 0.762 ± 0.8%; and `FC(F)(F)c1nnc2ccc(Cl)nn12`, with 74.8 ± 22%.
In turn, `Cc1cc(C)n(-c2ccc(NC(=O)C3CCN(Cc4cnc(C)s4)CC3)cc2)n1` gave a percent growth of 95.3 ± 24%.
The molecule `Nc1cccnc1Nc1ccc(Cl)cc1` gave a percent growth of 94.6 ± 4.4%.
`Cc1ccc(S(=O)(=O)Nc2ccc(CN3CCN(C(=O)c4cccc(C#N)c4)CC3)cc2)cc1` yielded a percent growth of 104 ± 9.6%.
Then `O=C(Nc1nnc(S)s1)c1cc(Br)ccc1Cl`, with 107 ± 10%; and `CNC(=O)CNc1nc(-c2ccccn2)nc2scc(-c3ccccc3)c12`, with 87.1 ± 13%.
As to `CCc1ccc(C(NCc2nc(N)nc(N(C)C)n2)C(C)C)cc1` (stereo not drawn), the percent growth amounted to 12.8 ± 16%.
Regarding `Nc1nccc2ccc(-c3ccc4nccn4c3)cc12`, the percent growth was 85.8 ± 25%.
Then `Cc1cnc(N2CCN[C@@H](Cc3ccccc3)C2)nc1Oc1ccc(-n2ccnc2)cc1`, with 98.9 ± 9.1%; and `O=C(NCCN1CCCC1)c1cc(NCCCCN2CCC(F)(F)CC2)nc2ccc(Cl)cc12`, with 93 ± 6.6%.
With `CC(C)(C)n1nc(Cc2ccc(F)c(Cl)c2)c2c(N)ncnc21`, the percent growth turned out to be 91.5 ± 3.1%.
`Cc1ccc2c(c1C)NC(=O)C21NN=C(c2ccccc2)S1` (stereo not drawn) came in with a percent growth of 0.434 ± 0.78%.
Then `Cc1nc(-c2ccccn2)nc(NCCc2ccc(S(C)(=O)=O)cc2)c1Cl`, with 131 ± 60%; and `Cc1cnc(CCNC(=O)c2cc(-c3ccc(Cl)cc3)cs2)[nH]1`, with 80.7 ± 6.9%; and `Cc1ccc(S(=O)(=O)N2CCN(C(=O)c3cc(-c4ccccc4)[nH]n3)CC2)cc1`, with 118 ± 39%.
In the case of `COc1cc(NC(=O)Cc2nn(C)c(=O)c3ccccc23)ccc1Cl`, the percent growth worked out at 82.8 ± 6.6%.
`O=C(Nc1cccnc1)c1c(O)c2cccc3c2n(c1=O)CC3` gave a percent growth of 78.3 ± 3.7%.
On to `COc1ccc(-c2nnc3ccc(-c4cccc(C(C)C)c4)cn23)cc1OC`, for which the percent growth was 97.1 ± 15%.
Then `NCC(=O)N1CCn2c(nc(-c3ccccc3)c2Nc2ccc3c(c2)OCO3)C1`, with 97.6 ± 33%; and `COc1cccc(-c2cc3c(Nc4cccnc4)nccc3[nH]2)c1`, with 226 ± 230%; and `CCCCS(=O)(=O)Nc1ccc2cnn(C)c2c1`, with 92.3 ± 11%.
In turn, `CNc1nnc(Sc2cnn(-c3ccccc3)c(=O)c2Cl)s1` displayed a percent growth of 81.9 ± 1.8%.
`O=C(NC1CCN(c2ccnc3ccccc23)C1)c1cccc(C(F)(F)F)c1` (stereo not drawn) had a percent growth of 106 ± 30%.
Turning to `CC(C)(C)OC(=O)N1CCN(c2nccc(-c3ccc(-c4ccc(Cl)cc4)s3)n2)CC1`, the percent growth stood at 88.2 ± 12%.
The molecule `O=C(NC1=NCCS1)c1sc2cc(F)ccc2c1Cl` showed a percent growth of 93.8 ± 5.2%.
Then `O=C1N(Cc2cc3ccccc3s2)CC2CN(Cc3ccccc3)CCN12` (stereo not drawn), with 82.2 ± 8%.
For the molecule `NCCCC(N)(C(=O)O)C(F)F` (stereo not drawn), the percent growth is 84.8 ± 12%.
`CC(=O)Nc1ccc(-c2noc(CC3CCCN(Cc4cccc(F)c4C)C3)n2)cc1` (stereo not drawn) had a percent growth of 109 ± 44%.
On to `COc1cc(C(F)(F)F)nc2ccc(C)c(N)c12`, for which the percent growth was 101 ± 4.2%.
Then `CN1CCCC1CCO[C@](C)(c1ccccc1)c1ccc(Cl)cc1` (stereo partly drawn), with 86.3 ± 9.2%.
Then `CC(C)(C(=O)Nc1ccc(F)cc1)n1cc(-c2ccccc2F)cn1`, with 106 ± 22%.
